Test results as given in PubChem BioAssay (NCATS).
Results filed as inconclusive are left out. Activity calls are given as the source filed them. Calls come from the whole dose curve; as a rule, active = well fitted inhibition curve with a large enough effect; inconclusive = small, poorly fitted or top-dose-only effect; inactive = flat fitted curve, though single readings scatter. Where a SMILES comes first, the peptide text is derived from it. Bridges are numbered along the chain shown (N, C = ends). [ ]: non-standard residue; d: D form. hArg = N=C(N)NCCCC[C@H](N)C(=O)O; Mpa = O=C(O)CCS

Tests used:
[1] = qHTS profiling for inhibitors of Plasmodium falciparum proliferation (AID 504749);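 note: 0% = DMSO vehicle and full inhibition = artemisinin control; nearly all actives have a fitted effect of over 60% in size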; details: P. falciparum in erythrocytes, SYBR Green DNA, 72 h
Method in brief: (§1)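 Each compound contacts P. falciparum-infected red blood cells for 72 h at 37 C; lysis buffer (Tris, EDTA, saponin, Triton X, SYBR Green I) is added and fluorescence measured next morning; values normalized to controls.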

3D7 = test: as above; details: P. falciparum in erythrocytes, SYBR Green DNA, 72 h; series mostly up to 28.7 µM
Method in brief: as §1

7G8 = test: as above; details: P. falciparum in erythrocytes, SYBR Green DNA, 72 h; series mostly up to 28.7 µM
Method in brief: as §1

AA1029 = test: as above; details: P. falciparum in erythrocytes, SYBR Green DNA, 72 h; series mostly up to 28.7 µM
Method in brief: as §1

AS120 = test: as above; details: P. falciparum in erythrocytes, SYBR Green DNA, 72 h; series mostly up to 28.7 µM
Method in brief: as §1

ATS189 = test: as above; details: P. falciparum in erythrocytes, SYBR Green DNA, 72 h; series mostly up to 28.7 µM
Method in brief: as §1

ATS95 = test: as above; details: P. falciparum in erythrocytes, SYBR Green DNA, 72 h; series mostly up to 28.7 µM
Method in brief: as §1

C2A = test: as above; details: P. falciparum in erythrocytes, SYBR Green DNA, 72 h; series mostly up to 28.7 µM
Method in brief: as §1

CP185 = test: as above; details: P. falciparum in erythrocytes, SYBR Green DNA, 72 h; series mostly up to 28.7 µM
Method in brief: as §1

CP191 = test: as above; details: P. falciparum in erythrocytes, SYBR Green DNA, 72 h; series mostly up to 28.7 µM
Method in brief: as §1

CP192 = test: as above; details: P. falciparum in erythrocytes, SYBR Green DNA, 72 h; series mostly up to 28.7 µM
Method in brief: as §1

[2] = at 12.8 µM (top of the series), parasite line A
[3] = at 12.8 µM (top of the series), parasite line B
[4] = at 28.7 µM (top of the series), parasite line A
[5] = at 28.7 µM (top of the series), parasite line B

NS(=O)(=O)c1cc2c(cc1C(F)(F)F)NCNS2(=O)=O
inactive: activity, negative = inhibition [1, 2] 2.71% | activity, negative = inhibition [1, 3] 5.88% | Potency (3D7) | Potency (7G8) | Potency (AA1029) | Potency (AS120) | Potency (ATS189) | Potency (ATS95) | Potency (C2A) | Potency (CP185) | outcome (CP191) | outcome (CP192)

O=C(O)Cc1cn(-c2ccccc2)nc1-c1ccc(Cl)cc1
inactive: activity, negative = inhibition [1, 4] 11.4% | activity, negative = inhibition [1, 5] 9.39% | Potency (3D7) | Potency (7G8) | Potency (AA1029) | Potency (AS120) | Potency (ATS189) | Potency (ATS95) | Potency (C2A) | Potency (CP185) | outcome (CP191) | outcome (CP192)

CC(=O)Nc1cccc(O)c1
inactive: activity, negative = inhibition [1, 4] 7.02% | activity, negative = inhibition [1, 5] 9.95% | Potency (3D7) | Potency (7G8) | Potency (AA1029) | Potency (AS120) | Potency (ATS189) | Potency (ATS95) | Potency (C2A) | Potency (CP185) | outcome (CP191) | outcome (CP192)

NC(=O)NS(=O)(=O)c1ccc(N)cc1
inactive: activity, negative = inhibition [1, 4] -1.96% | activity, negative = inhibition [1, 5] 15.9% | Potency (3D7) | Potency (7G8) | Potency (AA1029) | Potency (AS120) | Potency (ATS189) | Potency (ATS95) | Potency (C2A) | Potency (CP185) | outcome (CP191) | outcome (CP192)

CC(C)(C)C(=O)OCOC(=O)[C@@H]1N2C(=O)[C@@H](NC(=O)[C@H](N)c3ccccc3)[C@H]2SC1(C)C
inactive: activity, negative = inhibition [1, 2] -1.26% | activity, negative = inhibition [1, 3] -15.3% | Potency (3D7) | Potency (7G8) | Potency (AA1029) | Potency (AS120) | Potency (ATS189) | Potency (ATS95) | Potency (C2A) | Potency (CP185) | outcome (CP191) | outcome (CP192)

CCc1cccc(CC)c1NC(=O)CN(CC(=O)O)CC(=O)O
inactive: activity, negative = inhibition [1, 2] 1.37% | activity, negative = inhibition [1, 3] 6.7% | Potency (3D7) | Potency (7G8) | Potency (AA1029) | Potency (AS120) | Potency (ATS189) | Potency (ATS95) | Potency (C2A) | Potency (CP185) | outcome (CP191) | outcome (CP192)

COc1cc(O)cc(O)c1
inactive: activity, negative = inhibition [1, 4] 4.63% | activity, negative = inhibition [1, 5] -8.81% | Potency (3D7) | Potency (7G8) | Potency (AA1029) | Potency (AS120) | Potency (ATS189) | Potency (ATS95) | Potency (C2A) | Potency (CP185) | outcome (CP191) | outcome (CP192)

O=C(O)Cn1c(C(=O)Nc2nc(-c3ccccc3Cl)cs2)cc2ccccc21
inactive: activity, negative = inhibition [1, 4] 10.1% | activity, negative = inhibition [1, 5] 5.81% | Potency (3D7) | Potency (7G8) | Potency (AA1029) | Potency (AS120) | Potency (ATS189) | Potency (ATS95) | Potency (C2A) | Potency (CP185) | outcome (CP191) | outcome (CP192)

Cc1c(N(C)C)c(=O)n(-c2ccccc2)n1C
inactive: activity, negative = inhibition [1, 4] 13.7% | activity, negative = inhibition [1, 5] 18.1% | Potency (3D7) | Potency (7G8) | Potency (AA1029) | Potency (AS120) | Potency (ATS189) | Potency (ATS95) | Potency (C2A) | Potency (CP185) | outcome (CP191) | outcome (CP192)

O=C(NCN1CCOCC1)c1cnccn1
inactive: activity, negative = inhibition [1, 4] -8.14% | activity, negative = inhibition [1, 5] 11.7% | Potency (3D7) | Potency (7G8) | Potency (AA1029) | Potency (AS120) | Potency (ATS189) | Potency (ATS95) | Potency (C2A) | Potency (CP185) | outcome (CP191) | outcome (CP192)

O=C(NCCCN1CCOCC1)c1ccc(Cl)cc1
inactive: activity, negative = inhibition [1, 4] 6.41% | activity, negative = inhibition [1, 5] 5.99% | Potency (3D7) | Potency (7G8) | Potency (AA1029) | Potency (AS120) | Potency (ATS189) | Potency (ATS95) | Potency (C2A) | Potency (CP185) | outcome (CP191) | outcome (CP192)

C[C@@H]1O[C@@H](OC[C@H]2O[C@@H](Oc3c(-c4ccc(O)c(O)c4)oc4cc(O)cc(O)c4c3=O)[C@H](O)[C@@H](O)[C@@H]2O)[C@H](O)[C@H](O)[C@H]1O
inactive: activity, negative = inhibition [1, 4] 3.3% | activity, negative = inhibition [1, 5] 8.33% | Potency (3D7) | Potency (7G8) | Potency (AA1029) | Potency (AS120) | Potency (ATS189) | Potency (ATS95) | Potency (C2A) | Potency (CP185) | outcome (CP191) | outcome (CP192)

Cc1ccccc1N=Nc1ccc(N=Nc2c(O)ccc3ccccc23)c(C)c1
inactive: activity, negative = inhibition [1, 4] 3.72% | activity, negative = inhibition [1, 5] 9.83% | Potency (3D7) | Potency (7G8) | Potency (AA1029) | Potency (AS120) | Potency (ATS189) | Potency (ATS95) | Potency (C2A) | Potency (CP185) | outcome (CP191) | outcome (CP192)

NC(=O)[C@@H]1CSSCCC(=O)N[C@@H](CCCCN=C(N)N)C(=O)NCC(=O)N[C@@H](CC(=O)O)C(=O)N[C@@H](Cc2c[nH]c3ccccc23)C(=O)N2CCC[C@H]2C(=O)N1 ([Mpa][hArg]GDWPC-NH2; disulfide 1-7)
inactive: activity, negative = inhibition [1, 4] -6.16% | activity, negative = inhibition [1, 5] 11.6% | Potency (3D7) | Potency (7G8) | Potency (AA1029) | Potency (AS120) | Potency (ATS189) | Potency (ATS95) | Potency (C2A) | Potency (CP185) | outcome (CP191) | outcome (CP192)

COC(=O)c1cccnc1
inactive: activity, negative = inhibition [1, 4] 7.8% | activity, negative = inhibition [1, 5] 16.6% | Potency (3D7) | Potency (7G8) | Potency (AA1029) | Potency (AS120) | Potency (ATS189) | Potency (ATS95) | Potency (C2A) | Potency (CP185) | outcome (CP191) | outcome (CP192)

COC(=O)c1ccc(O)cc1
inactive: activity, negative = inhibition [1, 4] 3.79% | activity, negative = inhibition [1, 5] 9.44% | Potency (3D7) | Potency (7G8) | Potency (AA1029) | Potency (AS120) | Potency (ATS189) | Potency (ATS95) | Potency (C2A) | Potency (CP185) | outcome (CP191) | outcome (CP192)

O=C(O)CCCc1ccccc1
inactive: activity, negative = inhibition [1, 4] 3.34% | activity, negative = inhibition [1, 5] -0.114% | Potency (3D7) | Potency (7G8) | Potency (AA1029) | Potency (AS120) | Potency (ATS189) | Potency (ATS95) | Potency (C2A) | Potency (CP185) | outcome (CP191) | outcome (CP192)

CN1C(C)(C)CCCC1(C)C
inactive: activity, negative = inhibition [1, 4] 8.89% | activity, negative = inhibition [1, 5] 5.87% | Potency (3D7) | Potency (7G8) | Potency (AA1029) | Potency (AS120) | Potency (ATS189) | Potency (ATS95) | Potency (C2A) | Potency (CP185) | outcome (CP191) | outcome (CP192)
